Source: PubChem
Giardia FBPA inh – qHTS Assay for Inhibitors of Fructose-1,6-bisphosphate Aldolase from Giardia Lamblia; purified Giardia FBPA; Potency, µM (series often up to 59.6 µM), for the others: at the top dose activity, negative = inhibition, actives largely listed as inhibitors; hit rate 0.71% among 290,000; AID 2451, 2010; also: potency is read from the fitted curve at half-maximal effect; % is scaled to controls: 0 for no effect and ±100 for the full control effect; nearly all actives have a fitted effect of over 55% in size
Target sequence (A8B2U2 whole entry, looked up): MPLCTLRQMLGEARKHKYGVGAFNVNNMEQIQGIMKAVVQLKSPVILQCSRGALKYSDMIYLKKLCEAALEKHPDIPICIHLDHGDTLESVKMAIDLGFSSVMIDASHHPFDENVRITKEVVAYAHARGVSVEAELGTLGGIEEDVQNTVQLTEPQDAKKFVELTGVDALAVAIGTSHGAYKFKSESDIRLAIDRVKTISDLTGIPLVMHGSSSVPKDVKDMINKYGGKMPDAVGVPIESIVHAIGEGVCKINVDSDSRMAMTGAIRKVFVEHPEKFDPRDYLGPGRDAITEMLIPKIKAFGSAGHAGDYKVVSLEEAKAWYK
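Giardia FBPA (40 nM reagent) was preincubated 10 min at RT with compound (up to 57.5 uM final), then substrate plus GAPDH/TPI/NAD/arsenate coupling system with diaphorase/resazurin was added; resorufin fluorescence (525/598 nm) was read after 20 min.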
MARV entry inh – qHTS for inhibitors of binding or entry into cells for Marburg Virus | Marburg virus pseudotyped entry inhibition, cell reporter | Potency, µM (titrated, usually from 37.8 µM), for inactives: at the top dose activity change, negative = inhibition, hits mostly inhibitors | hit rate 1.8% among 300,000; calls by dose curve; tested in HEK293 cells; also: potency is read from the fitted curve at half-maximal effect; % is scaled to controls: 0 for no effect and ±100 for the full control effect
HCMV inh – qHTS Assay for inhibitors of the human cytomegalovirus (HCMV); HFF cells, HCMV-luciferase reporter, 72 h; hits give low values; activity change, negative = inhibition, % at 57.5 µM; hit rate 4.5% among 410,000; AID 1259415, 2018; in the data active = activity change below about -60%; inconclusive = no clear call, values can overlap the other calls; inactive = above about -39%; also: % is scaled to controls: 0 for no effect and ±100 for the full control effect
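Luciferase read-out from HCMV-luciferase-infected HFFs (MOI 1 PFU/cell) 72 h post infection at 37C; compounds added after 16 h cell attachment; activity normalized between buffer-only basal and Salinomycin (10uM) inhibitor controls.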
HCV inhibitor – qHTS Assay for Inhibitors of Hepatitis C Virus (HCV) | Potency, µM (series often up to 41.8 µM), inactives show at the highest dose activity change, negative = inhibition, usual class: inhibitors | hit rate 3.4% among 340,000 | Huh7.5.1 HCVcc-Cre infection, luciferase reporter, 44 h; also: potency is read from the fitted curve at half-maximal effect; % is scaled to controls: 0 for no effect and ±100 for the full control effect
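A cell-based infection assay in which seeded cells (1,000 per well) receive test compound after 4 h, are inoculated with HCVcc-Cre at approximately 0.5 moi, and are incubated 44 h before luminescence detection.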
FMDV inh – High Throughput Screening for Foot and Mouth Disease Virus Antivirals; FMDV antiviral cell-based qHTS; Potency, µM (titrated, usually from 57.9 µM), without a hit: at the top dose activity change, negative = inhibition, hits mostly inhibitors; hit rate 1.2% among 410,000; calls by dose curve; tested in HEK293T cells; also: read-out not given here; potency is read from the fitted curve at half-maximal effect; % is scaled to controls: 0 for no effect and ±100 for the full control effect; nearly all actives have a fitted effect of over 45% in size
LASV entry inh – qHTS for Inhibitors of binding or entry into cells for Lassa Virus; Lassa virus pseudotype entry inhibition, cell reporter; Potency, µM (series often up to 37.9 µM), without a hit: at the top dose activity change, negative = inhibition, most hits filed as inhibitors; hit rate 1.2% among 300,000; AID 540256, 2011; calls by dose curve; tested in HEK293 cells; also: potency is read from the fitted curve at half-maximal effect; % is scaled to controls: 0 for no effect and ±100 for the full control effect; nearly all actives have a fitted effect of over 50% in size
HCV confirm – qHTS Assay for Inhibitors of Hepatitis C Virus (HCV): Confirmation Assay for Cherry-picked Compounds | shares compounds with HCV inhibitor | HCVcc-Cre infectious virus cell assay, luciferase, inhibition | Potency, µM (titrated, usually from 41.8 µM), for the others: top-dose activity, negative = inhibition, hits mostly inhibitors | hit rate 78% among 640 | AID 720575, 2013; also: potency is read from the fitted curve at half-maximal effect; nearly all actives have a fitted effect of over 80% in size
HCV host tox – qHTS Assay for Inhibitors of Hepatitis C Virus (HCV): Cytotoxicity Counterscreen for Cherry-picked Compounds; shares compounds with HCV inhibitor; HCV host cell line cytotoxicity counterscreen; Potency, µM (highest dose often 41.8 µM), without a hit: top-dose activity change, negative = cytotoxicity, usual class: inhibitors; hit rate 22% among 640; AID 720576, 2013;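 also: potency is read from the fitted curve at half-maximal effect; 44 h compound exposure; % is scaled to controls: 0 for no effect and ±100 for the full control effect; nearly all actives have a fitted effect of over 55% in size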
* hit, by the source's call; u = inconclusive; x = no result shown; [ ] = dose if it differs, or a comment. The list is not random: actives were taken first. Their share in the collection is about 8.3%. Unless noted, calls follow the shape of the dose curve; as a rule, active = well fitted curve in the direction sought with a large enough effect; inconclusive = small, poorly fitted or top-dose-only effect, or another doubt; inactive = no such curve, though single readings can be large; an effect the other way counts as inactive or inconclusive.

SMILES	Giardia FBPA inh	MARV entry inh	HCMV inh	HCV inhibitor	FMDV inh	LASV entry inh	HCV confirm	HCV host tox
O=C(N/N=C/c1ccc[nH]1)c1ccc(Cl)cc1	-8%	-19%	u	5µM*	56%	u	14µM*	14µM*
CCCn1c(=NC(=O)c2ccco2)c(C(=O)OCC)cc2c(=O)n3ccccc3nc21	0%	-14%	-27	u	x	-11%	u	21%
COc1ccc(N2CCN(CCCNC(=O)C3CCC(CNc4nc(=S)[nH]c5ccccc45)CC3)CC2)cc1 (centres undefined)	2%	u	14	2.5µM*	u	u	6.3µM*	22µM*
O=C(NCCN1CCOCC1)c1cnn(-c2nccc(-c3ccccc3F)n2)c1C1CC1	x	x	x	x	40%	x	x	x
COCCCn1c(SCc2ccccc2)nc2cc(OC)c(OC)cc2c1=N	-5%	-1%	42	u	-16%	u	14µM*	58%
CC#CC[N+](C)(C)CCCCCCCCCCCC	1%	10µM*	-101*	5µM*	13µM*	u	14µM*	-42%
COc1cc(/C=C/C(=O)NC2CCCCC2)cc(OC)c1OC	7%	1%	10	u	13%	-18%	u	25%
Cc1ccccc1CNc1ncnc2c1ncn2C1OC(CO)C(O)C1O (centres undefined)	-1%	u	x	x	x	16%	x	x
Cc1cc(S(=O)(=O)Nc2ccc3ccccc3c2)c(C)s1	-14%	u	u	u	44%	-16%	22µM*	u
CCc1nc(N)c(C#N)c(-c2cccnc2)c1C	2%	3%	-4	5%	-5%	10%	x	x
Cc1ccc(NC(=O)C2CCCN(S(=O)(=O)c3cccc4nsnc34)C2)cc1C (centres undefined)	x	-20%[46.1 µM]	-12	x	u	10%[46.1 µM]	x	x
O=C(Nc1nc(-c2ccc(Cl)s2)cs1)c1ccncc1	-8%	u	-77*	u	x	-21%	6.3µM*	u
COc1ccccc1CNC(=O)c1ccc(-c2nc(CN3CCc4ccccc43)c(C)o2)cc1	x	x	-35	x	u	-19%[46.1 µM]	x	x
CC1CCCCN1S(=O)(=O)c1ccc(C(=O)Nc2sccc2C(N)=O)cc1 (centres undefined)	1%	x	-38	u	28%	x	x	x
CCOc1ccccc1CNC(=O)c1ccc(Sc2ccc(Cl)cc2)c(NC(C)=O)c1	0%	-22%	-22	u	-14%	-1%	13µM*	18%
O=C1/C(=C/c2cccnc2)Oc2cc(OS(=O)(=O)c3ccc(F)cc3)ccc21	0%	u	6	4.5µM*	22µM*	-22%	25µM*	-29%
C=CCn1c(SCc2nc3ccccc3[nH]2)nnc1-c1ccc(OC)cc1	-2%	-26%	u	-15%	u	0%	x	x
CSc1nc2cc(Oc3cccc(Cl)c3Cl)c(Cl)cc2[nH]1	u	x	-27	7.9µM*	u	x	u	26%
NS(=O)(=O)c1ccc(N=Nc2ccc(O)c3ncccc23)cc1	u	x	-97*	3.5µM*	-16%	x	7.9µM*	8.9µM*
O=C1CC2(CCCC2)CC(=O)N1CCNC[C@H]1COc2ccccc2O1	3%	x	x	x	11%	x	x	x
COc1cc(-c2nc(-c3ccc4c(c3)-c3ccccc3S4(=O)=O)c(-c3ccccc3)[nH]2)cc(OC)c1OC	-6%	-29%	-20	2µM*	0%	u	2µM*	u
O=C(CCCC1=NS(=O)(=O)c2ccccc2N1)N1CCN(c2ccccc2)CC1	-3%	-14%	11	2%	-9%	-9%	x	x
Cc1cc(/C=C2\SC(=S)N(C)C2=O)c(C)n1-c1cccc(O)c1	-18%	x	-92*	4.5µM*	1.3µM*	x	25µM*	25µM*
c1cnc2c(c1)ccc1cccnc12	20µM*	5.8µM*	-99*	8.9µM*	-6%	3.7µM*	7µM*	-65%
O=C(NC1(C(F)(F)F)Oc2ccccc2O1)N1CCC2(CC1)OCCO2	-3%	u	41	u	7%	-25%[14.3 µM]	u	u
SMILES	Giardia FBPA inh	MARV entry inh	HCMV inh	HCV inhibitor	FMDV inh	LASV entry inh	HCV confirm	HCV host tox
CO[C@@H]1c2ccccc2[C@H]2C(C(=O)O)c3c(n(C)c4ccccc34)[C@H]2[C@H]1C (some centres undefined)	x	29%[14.2 µM]	x	x	x	x	x	x
Fc1cccc(Nc2cc3c(cn2)ncn3CC2CC2)c1	x	x	-4	x	x	x	x	x
CCOC(=O)C1=C(C(=O)OCC)C2N(Cc3ccc(C#N)cc3)c3ccccc3[C@@]23C[C@@H](C(=O)OC)N(S(=O)(=O)c2ccc(OC)cc2)C3=N1 (some centres undefined)	x	x	-4	x	x	x	x	x
CCOC(=O)c1c(NC(=O)COC(=O)c2nccnc2N)sc2c1CCC2	x	x	34	u	-38%	x	x	x
Cc1cc(Cl)ccc1NC(=O)NC1CCN(S(=O)(=O)c2ccc(F)cc2)CC1	9%	-26%[46.1 µM]	-22	4.5µM*	u	u	11µM*	22%
N#CC1=C(N)Oc2cc3ccccc3cc2C1c1cccnc1 (centres undefined)	-17%	u	17	u	-15%	u	x	x
OC(c1cc(-c2ccc(C(F)(F)F)cc2)nc(C(F)(F)F)c1)C1CCCCN1 (centres undefined)	9%	x	-102*	5µM*	u	x	14µM*	u
COc1ccccc1CCC(=O)Nc1cccc(S(=O)(=O)N2CCOCC2)c1	3%	u	19	u	9%	-2%	x	x
CN(C)c1cccc(Nc2nccc3[nH]c(-c4ccsc4)cc23)c1	x	x	-8	x	x	x	x	x
CCc1c(C(=O)NCc2ccccc2Cl)[nH]c(C)c1C(C)=O	-3%	u	u	-23%	39%	u	x	x
COc1c2ccccc2nn1CCCCCO	x	x	3	x	x	x	x	x
Cn1c(SCC(=O)NCC2CCCO2)ncc(C(=O)Nc2ccccc2)c1=O (centres undefined)	x	u	-2	5µM*	u	-14%	9%	39%
COc1ccc(C)cc1NC(=O)Nc1nnc(N2CCCCC2)s1	x	-12%[46.1 µM]	10	x	-5%	-12%[46.1 µM]	x	x
